This excerpt belongs to a sample that is enriched for hits.
ERp5 block = blocks human ERp5 reductase activity on insulin | ERp5 insulin aggregation, absorbance 650 nm, 90 min | inhibition, % at 9.99 µM | hit rate 0.05% among 350,000 | AID 651711;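 active = mean replicate inhibition above about 25%, with every replicate also reaching it, limit read from the data, passing the limit was not always enough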
CendR NRP1 mod = modulators of CendR peptide binding to human neuropilin-1; O14786; inhibition, % at 25 µM; FAM-RPARPAR peptide binding to NRP-1, fluorescence polarization; AID 602438; hit rate 0.85% among 360,000;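 active = inhibition or corrected inhibition above about 18%, plus a signal ratio from 0.5 to 1.5, limit read from the data, passing the limit was not always enough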
ALR inh = inhibitors of human sulfhydryl oxidase ALR. P55789. purified ALR, DTT oxidation, H2O2 HRP-luminol luminescence. inhibition, % (concentration not given with the values). hit rate 3.8% among 290,000. AID 485317;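 active = mean replicate inhibition above about 79%, with every replicate also reaching it, limit read from the data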
ARNT TACC3 PPI = ARNT/TACC3 interaction disruption. AlphaScreen His-ARNT PAS-B/GST-TACC3 binding, luminescence; TACC3 fragment carries E629A point mutation. Q9Y6A5. hit rate 0.66% among 390,000. inhibition, % at 9.99 µM;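 active = mean inhibition of replicates at least 50% and at least half of replicates each reaching 50%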;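 note: 0% = complete ARNT plus TACC3 wells and 100% = ARNT alone without TACC3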
PglD inh = PglD (C. jejuni) enzyme inhibition; inhibition, % at 12.5 µM; AID 602405; hit rate 0.098% among 360,000; purified PglD enzyme, DTNB colorimetric CoA detection; in the data active = inhibition above about 16%, passing the limit was not always enough
PDI inh = inhibitors of human protein disulfide isomerase; P07237; PDI insulin aggregation turbidity, A650, 90 min; inhibition, % at 10 µM; hit rate 0.052% among 350,000;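 active = mean inhibition across replicates of 30% or more, whatever share of single replicates reach that level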
Starred values were filed as active, the others as inactive.

Screening CNC(=O)C[C@H]1CC[C@@H]2[C@H](COc3ccc(NC(=O)C4CC4)cc3C(=O)N2C)O1 returned ARNT TACC3 PPI -12 and PglD inh 0.
For COC(=O)[C@H](CCSC)NC(=O)Nc1ccc(OC)c(Cl)c1 the results were CendR NRP1 mod 24*, ALR inh 9, ARNT TACC3 PPI 4, PglD inh 3 and PDI inh -13.
`O=C(NCCc1nc2ccccc2[nH]1)c1ccco1` gave CendR NRP1 mod -3, ARNT TACC3 PPI 2, PglD inh -4 and PDI inh -4.
N#C[C@H]1[C@@H](c2ccc(C#CC3CC3)cc2)[C@H](CO)N1S(=O)(=O)c1ccccc1 was read as ERp5 block 5, ARNT TACC3 PPI -13 and PglD inh -1.
Nc1ccc(C(=O)OCc2csc(-c3ccccc3)n2)cc1[N+](=O)[O-] was read as CendR NRP1 mod 7, ALR inh 99* and PDI inh -8.
O=C(Nc1nnc(C2=COCCO2)o1)C1CCCCC1 was read as ERp5 block -3, CendR NRP1 mod -5, ALR inh -12, ARNT TACC3 PPI 50*, PglD inh 3 and PDI inh 7.
For O=c1c2oc3ccccc3c2[nH]c(=S)n1-c1ccccc1 the results were CendR NRP1 mod -5, ALR inh 92*, ARNT TACC3 PPI 0, PglD inh 2 and PDI inh -7.
CNC(=O)C1CC(=O)N(c2ccc(OCC(=O)N3CCCC3)cc2)C1 (stereo unspecified) was read as ERp5 block 3, CendR NRP1 mod 7, ALR inh 3, PglD inh -5 and PDI inh -3.
For S=c1nc(-c2sccc2OCc2ccc(Cl)cc2Cl)[nH][nH]1 the results were ERp5 block 5, CendR NRP1 mod 4, ALR inh 97*, ARNT TACC3 PPI -8 and PDI inh -1.
For COc1ccccc1OCc1ccc(C(=O)NN)o1 the results were ERp5 block 3, CendR NRP1 mod 7, ALR inh 90*, ARNT TACC3 PPI -7, PglD inh 10 and PDI inh 3.
For O=C(Nc1cccc(F)c1)N1CC(=O)N2[C@H](CO)[C@@H](c3ccc(C#CC4CC4)cc3)[C@@H]2C1 the results were ERp5 block 2.
COc1ccc(N(C)S(=O)(=O)c2cccc(C(=O)Nc3nnc(C4CC4)s3)c2)cc1 was read as ERp5 block -6, CendR NRP1 mod -2, ALR inh -5, ARNT TACC3 PPI -2, PglD inh 1 and PDI inh 4.
For N#C/C(=C\c1ccccc1OCc1ccc(C(=O)O)cc1)C(=O)Nc1ccc(O)cc1 the results were ERp5 block -1, CendR NRP1 mod -22, ALR inh inconclusive, ARNT TACC3 PPI -6 and PDI inh 51*.
Screening COc1cccc(NC(=O)CN(C2=NC3CS(=O)(=O)CC3S2)c2cccc(C)c2)c1 (stereo unspecified) returned ERp5 block 1, CendR NRP1 mod -4, ALR inh 98*, ARNT TACC3 PPI -3 and PglD inh -1.
Nc1ccc(Br)c2cccnc12 was read as ERp5 block -2, CendR NRP1 mod 12, ALR inh -10, ARNT TACC3 PPI 49* and PDI inh -2.
For O=C(Nc1ccccc1)C1CC2CCC1C2 (stereo unspecified) the results were ERp5 block 4, CendR NRP1 mod 6, ALR inh -2, ARNT TACC3 PPI 6, PglD inh 2 and PDI inh 3.
`C[C@@H]1CN([C@H](C)CO)C(=O)c2cc(-c3ccccc3F)cnc2O[C@H]1CN(C)Cc1cccc(C(=O)O)c1` gave ERp5 block -2 and PglD inh -1.
`COc1cc(CNCCN2CCOCC2)ccc1OCc1ccc(Cl)cc1Cl` gave CendR NRP1 mod -7, ALR inh 1, ARNT TACC3 PPI 1, PglD inh 1 and PDI inh 2.

Screens as filed in PubChem.
